The source of these data is PubChem BioAssay (Tox21).

Unmarked numbers belong to inactive results. Records with an inconclusive call do not appear. Activity calls are given as the source filed them. Unless noted, calls come from the whole dose curve.

Experiment [1] can be described thus: Nuclear factor erythroid 2-related factor 2/antioxidant responsive element (Nrf2/ARE) small molecule agonists: luciferase reporter gene qHTS assay in human keratinocytes (AID 1919969; note: nearly all actives have a fitted effect of over 35% in size; note: potency is the fitted concentration of half-maximal effect). (A reporter such as luciferase makes a cellular process visible.)
Experiment [2] addresses KiSS-1 receptor (Homo sapiens) (UniProt Q969F8). Kind of experiment: Human kisspeptin (KISS1R) small molecule agonists, calcium flux assay in KISS1R-HEK293 cells (AID 1920064; active = well fitted activation curve with a large enough effect in the repeat runs). The procedure, abridged:
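Measures KISS1R agonism through calcium-sensitive dye fluorescence in stably transfected HEK293 cells, read for 3 min after pin-tool compound delivery; 15-point titrations in triplicate.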
For orientation: Calcium assays in cells follow changes in intracellular calcium, usually with a dye or a luminescent sensor.

Experiment [3] can be described thus: G protein-coupled receptor (GPCR) small molecule agonists, calcium flux assay: HEK293 wild type cell line counter screen (AID 1920065). The procedure, abridged:
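Readout: fluorescence at 480 nm excitation/540 nm emission, sampled at 1 s intervals for 3 min. Cells had been cultured 18 h, then dye-loaded 1 h at 37 C before compound or ATP addition.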

The nature of experiment [4]: p53 small molecule agonists, cell-based qHTS assay with human liver microsomes (AID 1963577).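 Note: p53 response element beta-lactamase reporter cells with liver microsomes plus NADPH.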 The procedure, abridged:
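Reporter activation was measured by LiveBLAzer fluorescence intensity in p53RE-bla cells, which had been exposed to compounds for 16 h at 37 C alongside 0.5 mg/mL human liver microsomes and 0.5 mg/mL NADPH (final concentrations).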
A general note: Quantitative high-throughput screening tests each substance at several concentrations.

Experiment [5] can be described thus: p53 small molecule agonists, cell-based qHTS assay with rat liver microsomes (AID 1963578). The procedure, abridged:
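Compound in DMSO added to p53RE-bla cells 5 h post-plating; rat microsomes/NADPH 0.5 mg/mL final; 16 h, 37 C; LiveBLAzer 2 h RT.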

Experiment [6] in a line: p53 small molecule agonists, cell-based qHTS assay with human liver microsomes: qHTS cell viability counter screen (AID 1963579). Note: nearly all actives have a fitted effect of over 45% in size. The procedure, abridged:
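HLM-supplemented (0.5 mg/mL final) and NADPH-supplemented (0.5 mg/mL final) p53RE-bla cultures, 4,000 cells per well, were dosed with compounds in DMSO for 16 h at 37 C; luminescent ATP detection (CellTiter-Glo, 30 min, room temperature) quantified surviving cells.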

Experiment [7] is described as follows: p53 small molecule agonists, cell-based qHTS assay with rat liver microsomes: qHTS cell viability counter screen (AID 1963580). Note: nearly all actives have a fitted effect of over 45% in size. The procedure, abridged:
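In HCT-116 cells carrying a p53 response element-bla reporter, compounds were metabolically activated in situ by rat liver microsomes with NADPH over 16 h. Cell ATP content then served as the cytotoxicity measure.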

The target of experiment [8] is 5-hydroxytryptamine receptor 2A (Homo sapiens) (UniProt P28223). Kind of experiment: 5-hydroxytryptamine receptor 2A (HTR2A) small molecule antagonists, cell-based qHTS assay (AID 1963586). Note: nearly all actives have a fitted effect of over 45% in size. In a few lines: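 Antagonist-mode intracellular calcium assay: DOI (4 nM) added after 5 min compound pre-incubation at room temperature to dye-loaded HTR2A-CHO cells. Fluorescence followed for 3 min, sampled every second.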

The target is the same in experiment [9]. In words: 5-hydroxytryptamine receptor 2A (HTR2A) small molecule agonists, cell-based qHTS assay (AID 1963587). Note: nearly all actives have a fitted effect of over 30% in size. The procedure, abridged:
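HTR2A-CHO cells, plated 18 h at 37 C/5% CO2, dye-loaded 1 h at 37 C; compounds in DMSO added by pin tool (agonist mode). Intracellular calcium flux read as kinetic fluorescence on FDSS over 2 min at 1 s intervals.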

In experiment [10] the target is Muscarinic acetylcholine receptor M1 (Homo sapiens) (UniProt P11229). In words: Cholinergic receptor muscarinic 1 (CHRM1) small molecule antagonists, cell-based qHTS assay (AID 1963588). Note: nearly all actives have a fitted effect of over 40% in size. The procedure, abridged:
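CHRM1-CHO calcium-flux assay, antagonist mode. Cells were seeded 18 h, dye-loaded 1 h at 37 C and given compound for 5 min at RT, then acetylcholine was added at 50nM. FDSS fluorescence was read 3 min; 15 concentrations, three runs.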

The target is the same in experiment [11]. Kind of experiment: Cholinergic receptor muscarinic 1 (CHRM1) small molecule agonists, cell-based qHTS assay (AID 1963589). Note: nearly all actives have a fitted effect of over 35% in size. In a few lines:
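Each compound was tested at 15 concentrations across three independent runs on dye-loaded CHO cells stably expressing human CHRM1, reading intracellular calcium fluorescence kinetically at 1 sec intervals.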

In experiment [12] the target is Beta-2 adrenergic receptor (Homo sapiens) (UniProt P07550). In words: Adrenergic beta2 receptor (ADRB2) small molecule antagonists, cell-based qHTS assay (AID 1963592). Note: series mostly up to about 92 µM; nearly all actives have a fitted effect of over 50% in size. In a few lines:
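Cells (CHO, stable ADRB2 overexpression) incubated 18-20hr at 37C; compounds added from DMSO; agonist mix (1nM isoproterenol, 100uM IBMX, 25uM Ro-20-1724) added; 0.5hr RT; d2-cAMP and anti-cAMP-cryptate added; 1hr RT; 665/615 nm read.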

Experiment [13] concerns the target D(2) dopamine receptor (Homo sapiens) (UniProt P14416). In words: Dopamine D2 receptor (DRD2) small molecule antagonists, cell-based qHTS assay (AID 1963595; active = well fitted inhibition curve with a large enough effect in the signal ratio in the repeat runs, with a control signal flat; the % refers to the signal ratio). In a few lines: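 HEK293 cells stably expressing DRD2, preincubated with 0.1 mM Ro20-1724 and compounds 10 min, were stimulated with 200 nM NKH477 plus 12 nM quinpirole for 30 min at room temperature; cAMP measured by HTRF (665/620 nm).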

The target of experiment [14] is Gonadotropin-releasing hormone receptor (Homo sapiens) (UniProt P30968). In words: Human gonadotropin-releasing hormone receptor (GnRHR) small molecule agonists, calcium flux assay in GnRHR-HEK293 cells (AID 1920063). Note: nearly all actives have a fitted effect of over 35% in size. In a few lines:
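Fluorescence kinetics (480 nm excitation, 540 nm emission; 3 min, 1 s steps) report calcium mobilisation in human GnRHR-HEK293 cells in agonist mode. Dye incubation: 1 h, 37 C.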

Experiment [15] is described as follows: p53 small molecule agonists, cell-based qHTS assay: qHTS cell viability counter screen (AID 1963581). Note: nearly all actives have a fitted effect of over 45% in size. In a few lines:
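In the same plates used for the p53 bla reporter, HCT-116 cells given compounds for 16 h at 37 C received CellTiter-Glo; luminescence was recorded 30 min later at room temperature.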

Experiment [16] in a line: p53 small molecule agonists, cell-based qHTS assay (AID 1963582; active = well fitted activation curve with a large enough effect in the signal ratio in the repeat runs, not every such curve was filed as active; the % refers to the signal ratio). In a few lines: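 Compounds are pin-transferred in DMSO onto p53RE-bla cells and incubated 16 h at 37 C. The B/G FRET beta-lactamase substrate is then applied for 2 h at RT and fluorescence recorded.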
A short description of experiment [17]: cAMP Responsive Elements (CRE) small molecule agonists, cell-based qHTS assay (AID 1963590). In a few lines: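 Cell line: CRE-bla HEK 293T; medium DMEM/10% dialyzed FBS/0.1 mM NEAA/1 mM pyruvate/25 mM HEPES; 3 h compound exposure; beta-lactamase FRET readout after 2 h substrate loading at RT.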
Experiment [18] concerns the target Beta-2 adrenergic receptor (Homo sapiens) (UniProt P07550). In words: Adrenergic beta2 receptor (ADRB2) small molecule agonists, cell-based qHTS assay (AID 1963593).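 Note: CHO cells stably overexpressing human ADRB2.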 In a few lines: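 CHO cells stably over-expressing ADRB2 were plated overnight at 37C, then dosed with compounds plus a stimulation mix containing 100uM IBMX and 25uM Ro-20-1724 for 0.5hr at room temperature. cAMP was measured by HTRF competition, 1hr.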

Experiment [19] addresses D(2) dopamine receptor (Homo sapiens) (UniProt P14416). In words: Dopamine D2 receptor (DRD2) small molecule agonists, cell-based qHTS assay (AID 1963594). Note: nearly all actives have a fitted effect of over 35% in size. The procedure, abridged:
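HEK293 cells stably expressing DRD2 were cultured 24 h at 37 C, then given Ro20-1724 (0.1 mM final) and compounds for 10 min at room temperature. NKH477 (200nM) was then added for 30 min. cAMP was read by HTRF.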

A short description of experiment [20]: cAMP Responsive Elements (CRE) small molecule antagonists, cell-based qHTS assay (AID 1963591; active = well fitted inhibition curve with a large enough effect in the signal ratio in the repeat runs, not every such curve was filed as active; the % refers to the signal ratio). The procedure, abridged: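 Inhibition of NKH477-driven (0.25 uM final) CRE-beta-lactamase signal in HEK293T cells, 3 h compound exposure at 37 °C, detected by FRET substrate fluorescence.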
% is set by controls: 0 for no effect and ±100 for the full control effect.

5-hydroxytryptamine receptor 2A (Homo sapiens), sequence (P28223 whole entry, looked up): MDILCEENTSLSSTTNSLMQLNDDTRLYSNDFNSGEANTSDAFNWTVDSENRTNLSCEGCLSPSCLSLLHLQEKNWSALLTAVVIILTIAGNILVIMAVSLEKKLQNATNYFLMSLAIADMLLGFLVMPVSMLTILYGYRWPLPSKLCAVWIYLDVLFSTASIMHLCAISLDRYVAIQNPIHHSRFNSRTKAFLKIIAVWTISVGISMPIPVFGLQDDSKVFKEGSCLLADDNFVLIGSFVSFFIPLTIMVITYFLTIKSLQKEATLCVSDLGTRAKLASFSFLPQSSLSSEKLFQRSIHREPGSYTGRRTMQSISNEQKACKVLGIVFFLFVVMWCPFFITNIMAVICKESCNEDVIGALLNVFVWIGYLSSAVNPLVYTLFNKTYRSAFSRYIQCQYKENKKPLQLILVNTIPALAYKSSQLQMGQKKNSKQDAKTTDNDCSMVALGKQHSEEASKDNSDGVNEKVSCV
Beta-2 adrenergic receptor (Homo sapiens), sequence (P07550 whole entry, looked up): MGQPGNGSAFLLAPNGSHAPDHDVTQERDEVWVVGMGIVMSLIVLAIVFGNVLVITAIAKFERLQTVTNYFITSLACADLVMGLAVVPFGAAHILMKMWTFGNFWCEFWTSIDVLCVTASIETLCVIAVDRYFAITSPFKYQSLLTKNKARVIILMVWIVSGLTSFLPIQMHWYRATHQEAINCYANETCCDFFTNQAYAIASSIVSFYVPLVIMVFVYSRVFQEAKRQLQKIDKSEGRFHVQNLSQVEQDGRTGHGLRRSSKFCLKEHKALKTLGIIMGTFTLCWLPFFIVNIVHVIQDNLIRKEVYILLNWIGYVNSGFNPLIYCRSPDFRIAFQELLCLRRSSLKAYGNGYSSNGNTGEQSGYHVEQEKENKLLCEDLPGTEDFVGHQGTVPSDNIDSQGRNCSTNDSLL
D(2) dopamine receptor (Homo sapiens), sequence (P14416 whole entry, looked up): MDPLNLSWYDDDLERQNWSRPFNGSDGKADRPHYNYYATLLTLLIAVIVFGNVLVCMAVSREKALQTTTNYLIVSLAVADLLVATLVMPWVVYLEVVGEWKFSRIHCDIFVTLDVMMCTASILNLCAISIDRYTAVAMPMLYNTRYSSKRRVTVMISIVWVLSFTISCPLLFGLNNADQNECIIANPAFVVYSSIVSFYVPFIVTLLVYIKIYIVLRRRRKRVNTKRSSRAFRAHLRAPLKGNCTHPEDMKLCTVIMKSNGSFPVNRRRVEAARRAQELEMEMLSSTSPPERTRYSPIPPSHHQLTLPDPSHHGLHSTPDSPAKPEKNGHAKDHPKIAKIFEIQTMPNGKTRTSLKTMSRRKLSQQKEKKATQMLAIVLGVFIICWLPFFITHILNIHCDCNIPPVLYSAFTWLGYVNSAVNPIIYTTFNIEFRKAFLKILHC
Gonadotropin-releasing hormone receptor (Homo sapiens), sequence (P30968 whole entry, looked up): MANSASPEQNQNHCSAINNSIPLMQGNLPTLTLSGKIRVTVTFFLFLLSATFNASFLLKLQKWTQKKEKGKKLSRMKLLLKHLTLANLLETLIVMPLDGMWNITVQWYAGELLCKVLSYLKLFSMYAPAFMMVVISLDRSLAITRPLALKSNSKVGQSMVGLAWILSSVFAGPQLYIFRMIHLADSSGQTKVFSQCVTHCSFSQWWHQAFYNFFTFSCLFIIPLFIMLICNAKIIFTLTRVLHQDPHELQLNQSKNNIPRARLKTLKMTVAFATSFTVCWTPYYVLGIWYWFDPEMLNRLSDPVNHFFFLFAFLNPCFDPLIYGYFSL
Muscarinic acetylcholine receptor M1 (Homo sapiens), sequence (P11229 whole entry, looked up): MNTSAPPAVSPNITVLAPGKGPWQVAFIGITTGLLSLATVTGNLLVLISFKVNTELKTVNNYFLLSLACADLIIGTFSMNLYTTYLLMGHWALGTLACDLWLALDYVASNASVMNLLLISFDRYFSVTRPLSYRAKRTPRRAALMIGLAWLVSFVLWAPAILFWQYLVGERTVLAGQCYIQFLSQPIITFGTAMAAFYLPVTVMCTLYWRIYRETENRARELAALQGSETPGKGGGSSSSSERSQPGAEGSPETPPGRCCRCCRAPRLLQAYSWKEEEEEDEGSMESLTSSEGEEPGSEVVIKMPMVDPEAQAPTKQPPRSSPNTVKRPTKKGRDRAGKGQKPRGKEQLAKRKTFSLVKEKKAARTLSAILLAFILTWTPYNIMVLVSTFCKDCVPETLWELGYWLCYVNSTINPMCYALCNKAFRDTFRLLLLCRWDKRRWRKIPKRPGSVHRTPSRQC
KiSS-1 receptor (Homo sapiens), sequence (Q969F8 whole entry, looked up): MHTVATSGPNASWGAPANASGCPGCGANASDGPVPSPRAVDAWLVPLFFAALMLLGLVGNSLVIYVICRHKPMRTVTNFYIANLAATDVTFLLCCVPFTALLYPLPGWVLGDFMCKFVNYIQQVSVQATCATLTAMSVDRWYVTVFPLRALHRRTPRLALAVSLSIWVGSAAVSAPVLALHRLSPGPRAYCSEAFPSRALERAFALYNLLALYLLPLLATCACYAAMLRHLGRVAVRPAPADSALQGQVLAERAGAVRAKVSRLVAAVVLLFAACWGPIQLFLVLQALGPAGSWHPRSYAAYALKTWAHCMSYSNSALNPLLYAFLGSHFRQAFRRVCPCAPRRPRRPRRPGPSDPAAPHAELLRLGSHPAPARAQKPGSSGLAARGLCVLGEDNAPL

As for `CCN(CC)C(=O)/C(C#N)=C/c1cc(O)c(O)c([N+](=O)[O-])c1`, the Potency entry in experiment [1], in experiment [4], in experiment [5], in experiment [6], in [7] and in [8] was “inactive” throughout. For the same molecule, the Potency result in [9], in [10], in experiment [11], in experiment [12] and in [13] was “inactive” in each case. The result in experiment [2] and in [3] was inactive.
With `CC/C=C\CC/C=C/C(OCC)OCC`, the Potency in [1] was 61.1 µM (active). Moreover, the Potency result in experiment [14], in [5], in experiment [6], in [7], in [15] and in experiment [16] was “inactive” each time. Moreover, the Potency result in experiment [8], in [9], in experiment [10], in experiment [11], in experiment [17] and in experiment [12] was “inactive” each time. For the same molecule, the Potency entry in [18], in experiment [19] and in [13] was “inactive” throughout. In addition, the outcome in experiment [2] was inactive.
`c1ccc(CC2=NCCN2)cc1`: the Potency result in experiment [1], in [14], in experiment [5], in experiment [6], in [15] and in [16] was “inactive” throughout. Moreover, the Potency result in experiment [8], in [10], in experiment [11], in experiment [17], in experiment [20] and in [12] was “inactive” throughout. Besides, the Potency result in experiment [18], in [19] and in experiment [13] was “inactive” each time. Further, the outcome in experiment [2] and in experiment [3] was inactive.
On to `CC=C(Cl)Cl`, for which the Potency result in experiment [14], in experiment [4], in experiment [5], in experiment [6], in [7] and in experiment [16] was “inactive” throughout. The Potency result in experiment [8], in [11], in experiment [17], in experiment [20], in experiment [12] and in experiment [19] was “inactive” throughout. The Potency result in experiment [13] is “inactive”. Also, the result in experiment [2] and in experiment [3] was inactive.
On to `CC(C)Cn1cnc2c(N)nc3ccccc3c21`, for which the activity, positive = activation in [1] is 7.96% [at 19 µM]. For the same molecule, the activation was -0.0034% [at 11.8 µM] in experiment [3], 13.5% [at 13.5 µM] in [4], -0.62% [at 13.6 µM] in experiment [5] and 3.84% [at 19 µM] in experiment [17]. Also, the activity change, negative = cytotoxicity in experiment [7] is -0.545% [at 13.5 µM]. Moreover, the activity change, negative = inhibition in experiment [20] is 2.85% [at 18.9 µM].
Turning to `Nc1ccc(S(=O)(=O)O)c(N)c1`, the Potency entry in [1], in [4], in [5], in experiment [6], in [7] and in experiment [15] was “inactive” throughout. Further, the Potency entry in experiment [8], in [9], in [10], in [17], in [20] and in [12] was “inactive” throughout. The Potency result in experiment [18] and in experiment [13] was “inactive” each time. For the same molecule, the outcome in [2] and in experiment [3] was inactive.
Consider `COC(=O)C(C)(C)C`, for which the Potency result in experiment [1], in experiment [14], in experiment [4], in experiment [5], in experiment [6] and in [7] was “inactive” each time. Besides, the Potency entry in [8], in experiment [9], in experiment [10], in experiment [11], in experiment [17] and in experiment [20] was “inactive” in each case. In addition, the Potency entry in [12], in experiment [19] and in [13] was “inactive” each time. The result in experiment [3] was inactive.
As for `O=C(OCCCCCOC(=O)c1ccccc1)c1ccccc1`, the Potency entry in experiment [1], in experiment [14], in experiment [4], in experiment [5], in [7] and in experiment [15] was “inactive” in each case. The Potency result in [16], in [8], in [9], in experiment [10], in [11] and in experiment [12] was “inactive” in each case. The Potency result in experiment [18], in experiment [19] and in experiment [13] was “inactive” throughout. Besides, the result in experiment [2] was inactive.
